NR5A2 inv ag – LRH-1 (NR5A2) inverse agonists, primary screen, cell-based, luminescence, HEK293T, StAR-luciferase reporter | Nuclear receptor subfamily 5 group A member 2 (Homo sapiens), O00482 | 360,000 compounds, 0.13% hits | inhibition, % at 3.6 µM | AID 602396, 2012 | LRH-1 transfected, 24 h;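 active = inhibition above the mean inhibition of all tested compounds plus 3 SD, cut at about 73% in these data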
NCOA2 inhibitor – inhibition of GAL4-SRC2 driven luciferase reporter, primary screen, SRC2 inhibitor project, cell-based, luminescence | HEK293 GAL4-SRC2 luciferase reporter | inhibition, % at 9 µM | 370,000 compounds, 0.17% hits | AID 651957, 2012;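 active = inhibition above the mean inhibition of all tested compounds plus 3 SD, set per campaign, cut at about 52% in these data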
SRC3 inh – SRC3 coactivator transcriptional activity inhibitors, primary screen, cell-based, luminescence; HEK293 GAL4-SRC3 luciferase reporter; 360,000 compounds, 0.17% hits; Nuclear receptor coactivator 3 (Homo sapiens), Q9Y6Q9; inhibition, % at 3.6 µM; AID 588352, 2011;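 active = inhibition above a per-campaign cutoff, the mean of all compounds plus 3 SD, cut at about 60% in these data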;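 also: higher means less SRC3-driven luciferase light from the GAL4 reporter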
NCOA1 inh – SRC1 coactivator transcriptional activity inhibitors, primary screen, cell-based, luminescence; Nuclear receptor coactivator 1 (Homo sapiens), Q15788; HEK293 GAL4-SRC1 luciferase reporter; inhibition, % at 3.6 µM; 360,000 compounds, 0.12% hits;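 active = inhibition above the campaign mean plus 3 SD, with each screening campaign given its own cutoff, cut at about 60% in these data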
COUP-TFII inh – NR2F2 transcriptional activity inhibitors, primary screen, cell-based, luciferase reporter, HEK293T, luminescence; COUP transcription factor 2 (Homo sapiens), P24468; HEK293T NGFI-A luciferase reporter; inhibition, % at 8.6 µM; 370,000 compounds, 0.7% hits; AID 686940, 2013;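 active = inhibition above a per-plate cutoff, mean inhibition of test wells between control levels plus 3 SD, cut at about 38% in these data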;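 also: cells cotransfected with COUP-TFII expression vector driving the NGFI-A reporter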
Target sequence (P24468 whole entry, looked up): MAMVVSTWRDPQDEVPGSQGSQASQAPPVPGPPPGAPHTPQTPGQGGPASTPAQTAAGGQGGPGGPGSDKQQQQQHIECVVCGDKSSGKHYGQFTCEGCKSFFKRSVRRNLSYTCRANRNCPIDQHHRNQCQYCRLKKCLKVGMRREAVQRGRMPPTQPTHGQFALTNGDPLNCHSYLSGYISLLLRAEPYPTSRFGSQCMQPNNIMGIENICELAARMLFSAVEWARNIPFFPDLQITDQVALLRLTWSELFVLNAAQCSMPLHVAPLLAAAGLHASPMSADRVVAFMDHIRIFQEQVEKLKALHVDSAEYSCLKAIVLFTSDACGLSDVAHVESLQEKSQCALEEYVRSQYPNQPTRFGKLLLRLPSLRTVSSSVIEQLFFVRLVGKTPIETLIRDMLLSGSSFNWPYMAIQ
Gli-Sufu antag – Gli-Sufu pathway antagonists, primary screen, luciferase luminescence, Sufu-KO-LIGHT cells, uHTS | AID 588413, 2011 | inhibition, % at 5 µM | Sufu-KO-LIGHT fibroblasts, Gli luciferase reporter luminescence | 340,000 compounds, 0.74% hits;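 active = inhibition above about 55%, limit read from the data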
Gli antag conf – Gli-SUFU pathway antagonists, confirmation, single concentration, luciferase luminescence, Sufu-KO-LIGHT cells | shares compounds with Gli-Sufu antag | Gli luciferase reporter | inhibition, % at 5 µM | 2,500 compounds, 40% hits | AID 602428, 2012;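 active = mean inhibition at 5 µM reaching about 45%, limit read from the data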
Gli cytotox – cytotoxicity in Sufu-KO-LIGHT cells, confirmation, cytotoxicity control for Gli-SUFU antagonist project, cell-based, ATP luminescence, single concentration; shares compounds with Gli-Sufu antag; 2,500 compounds, 32% hits; cytotoxicity, % at 5 µM;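 active = mean cytotoxicity at 5 µM above about 25%, limit read from the data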;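 also: cells exposed to compound overnight for roughly 16 to 18 hours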
Wnt3a cs – Wnt3a reporter signal inhibition, confirmation, counter-screen for Gli-SUFU antagonist project, Wnt-LIGHT cells, luminescence, single concentration; Wnt3a-driven luciferase reporter; 2,500 compounds, 20% hits; AID 651995, 2013; inhibition, % at 6.25 µM; shares compounds with Gli-Sufu antag;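 active = mean inhibition above about 25%, limit read from the data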
VP16 Luc counter – Gal4-VP16 luciferase reporter inhibitors, counter-screen for COUP-TFII antagonist project, cell-based, luminescence, HEK293. shares compounds with COUP-TFII inh. 2,500 compounds, 25% hits. inhibition, % at 8.5 µM; in the data active = inhibition above about 13%
NR2F2 inh conf – NR2F2 transcriptional activity inhibitors, confirmation, cell-based, luciferase reporter, HEK293, triplicate; 2,500 compounds, 45% hits; shares compounds with COUP-TFII inh; inhibition, % at 8.5 µM; HEK293 NGFI-A luciferase reporter, luminescence;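 active = mean inhibition over three repeats above a set limit taken from the earlier primary screen, cut at about 38% in these data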
Each line names hits and unclear results; the compound was inactive in the other large screens (follow-up assays come after a bar, where shown). An excerpt weighted towards active compounds, which were near 1.3% of everything screened.

COc1ccc(N2CCN(C(=O)CCCCCn3c(=S)[nH]c4cc5c(cc4c3=O)OCO5)CC2)cc1	none (no result: NCOA2 inhibitor, COUP-TFII inh)
Cc1nn(C)c(C(=O)NCc2ccc(Cl)cc2)c1Cl	COUP-TFII inh 61, Gli-Sufu antag 63 | Gli antag conf 53 | Gli cytotox 29 | Wnt3a cs inactive | VP16 Luc counter inactive | NR2F2 inh conf 44
C[C@H](CO)N1C[C@H](C)[C@@H](CN(C)C(=O)Nc2ccccc2)OCc2cn(nn2)CCCC1=O	none (no result: NR5A2 inv ag, SRC3 inh, NCOA1 inh, Gli-Sufu antag)
CN(CCOc1ccc(Cl)cc1)C(=O)c1cccc(S(=O)(=O)N2CCN(c3ccccc3)CC2)c1	COUP-TFII inh 59 | Gli antag conf 58 | Gli cytotox 34 | Wnt3a cs inactive | VP16 Luc counter inactive | NR2F2 inh conf 44
CC1(C)CC(N2CCCC2)=CC(=[N+]2CCCCC2)C1	COUP-TFII inh 56, Gli-Sufu antag 82 | Gli antag conf 85 | Gli cytotox 33 | Wnt3a cs 42 | VP16 Luc counter inactive | NR2F2 inh conf 45
Cc1ccc(S(=O)(=O)N2CCN(c3ncnc4sccc34)CC2)cc1C	COUP-TFII inh 43 | Gli antag conf 47 | Gli cytotox 26 | Wnt3a cs 36 | VP16 Luc counter inactive | NR2F2 inh conf inactive
Cc1nc2ccc(NC(=O)c3cc(S(=O)(=O)N(C)c4ccccc4)ccc3Cl)cc2s1	COUP-TFII inh 78, Gli-Sufu antag 75 | Gli antag conf 73 | Gli cytotox 26 | Wnt3a cs 53 | VP16 Luc counter inactive | NR2F2 inh conf 69
O=C(CC(c1ccccc1)c1cc(Br)ccc1O)NCCCN1CCOCC1 (stereo not drawn)	none | Gli antag conf inactive | Gli cytotox inactive | Wnt3a cs inactive
O=C(Nc1ncc([N+](=O)[O-])s1)c1ccc2c(c1)OCO2	none
COc1ccc(C(=O)N2CCN(c3ccc([N+](=O)[O-])c(NCCc4ccc(OC)c(OC)c4)c3)CC2)cc1	COUP-TFII inh 39, Gli-Sufu antag 79 | Gli antag conf 76 | Gli cytotox 32 | Wnt3a cs inactive | VP16 Luc counter inactive | NR2F2 inh conf 89
O=C(NCCCN1CCOCC1)c1cccnc1	none
CCOC(=O)Cc1ccc(NC(=O)c2ccc(C(C)(C)C)cc2)cc1	NCOA2 inhibitor 78, COUP-TFII inh 58, Gli-Sufu antag 60 | Gli antag conf 68 | Gli cytotox inactive | Wnt3a cs 101 | VP16 Luc counter 46 | NR2F2 inh conf 53
CCCCCn1c(CN2CCN(c3cc(Cl)ccc3C)CC2)nc2c1c(=O)[nH]c(=O)n2C	none | Gli antag conf inactive | Gli cytotox inactive | Wnt3a cs inactive
Cc1[nH]c2ccccc2c1CC#N	none
CC1CCCN(c2cccc3c2S(=O)(=O)N([C@H](C)c2ccccc2)C[C@@H](COCc2ccccc2)O3)C1 (stereo partly drawn)	none (no result: NR5A2 inv ag, SRC3 inh, NCOA1 inh, Gli-Sufu antag)
Cn1c(=O)c2[nH]c(CCCCCCCCc3nc4ccccc4[nH]3)nc2n(C)c1=O	COUP-TFII inh 69, Gli-Sufu antag 57 | Gli antag conf 66 | Gli cytotox 28 | Wnt3a cs inactive | VP16 Luc counter inactive | NR2F2 inh conf 58
CCCC1CCC2(CCCN2CCOC(=O)Nc2ccccc2C)CC1 (stereo not drawn)	none (no result: NR5A2 inv ag, NCOA2 inhibitor, SRC3 inh, NCOA1 inh, Gli-Sufu antag)
C=CCN1C(=O)[C@H](CC(=O)NCC23CC4CC(CC(C4)C2)C3)[C@@]2(C(=O)OC)CCCCC=C12	none (no result: NR5A2 inv ag, SRC3 inh, NCOA1 inh, Gli-Sufu antag)
COc1ccc(C(=O)NC2CCCc3c2cnn3-c2ccccc2F)cc1OC (stereo not drawn)	COUP-TFII inh 49.9, Gli-Sufu antag 55.6 | Gli antag conf inactive | Gli cytotox inactive | Wnt3a cs inactive | VP16 Luc counter inactive | NR2F2 inh conf 49.0
COCCC1CCCCN1C(=O)c1cc(COc2ccc(-n3cncn3)cc2)on1 (stereo not drawn)	COUP-TFII inh 44, Gli-Sufu antag 58 | Gli antag conf 68 | Gli cytotox inactive | Wnt3a cs 40 | VP16 Luc counter inactive | NR2F2 inh conf 41
CC(=O)Nc1ccc(SCC(=O)c2cc(C)n(-c3ccccc3)c2C)cc1	COUP-TFII inh 54 | Gli antag conf 70 | Gli cytotox inactive | Wnt3a cs 77 | VP16 Luc counter 23 | NR2F2 inh conf 40
O=C(NNc1ccnc2cc(Cl)ccc12)C1CCCCC1	COUP-TFII inh 56.9, Gli-Sufu antag 76.7 | Gli antag conf 76.1 | Gli cytotox 35.4 | Wnt3a cs 34.4 | VP16 Luc counter 13.0 | NR2F2 inh conf 65.2
CCOP(=O)(OCC)c1ccc2c(c1)C(=O)c1ccccc1-2	none (no result: NR5A2 inv ag, NCOA2 inhibitor, SRC3 inh, NCOA1 inh, Gli-Sufu antag)
Cc1cc(Nc2ccccc2)nc(NCc2ccccc2)n1	COUP-TFII inh 38, Gli-Sufu antag 68 | Gli antag conf 58 | Gli cytotox 33 | Wnt3a cs 25 | VP16 Luc counter inactive | NR2F2 inh conf inactive
O=S(=O)(c1ccc2c(c1)OCCO2)N1CCN(c2ncnc3sccc23)CC1	COUP-TFII inh 70, Gli-Sufu antag 64 | Gli antag conf 61 | Gli cytotox 48 | Wnt3a cs inactive | VP16 Luc counter inactive | NR2F2 inh conf 53
O=C(COC(=O)c1n[nH]c2ccccc12)Nc1cccc(S(=O)(=O)N2CCOCC2)c1	none
Cc1ccccc1C(=O)OCC(=O)Nc1cccc(S(=O)(=O)N2CCCCC2)c1	none (no result: Gli-Sufu antag)
O=C(c1cccc(S(=O)(=O)N2CCCc3ccccc32)c1)N1CCN(c2ccccc2)CC1	none | Gli antag conf inactive | Gli cytotox inactive | Wnt3a cs inactive
COCC1CCCCN1C(=O)c1cc(COc2ccc3ncccc3c2)on1 (stereo not drawn)	COUP-TFII inh 44, Gli-Sufu antag 72 | Gli antag conf 59 | Gli cytotox inactive | Wnt3a cs 34 | VP16 Luc counter inactive | NR2F2 inh conf 57
CC[n+]1ccccc1/C=C/c1ccc(N(C)C)cc1	COUP-TFII inh 66, Gli-Sufu antag 81 | Gli antag conf 84 | Gli cytotox inactive | Wnt3a cs 40 | VP16 Luc counter inactive | NR2F2 inh conf 50
COc1cc(C(=O)O/N=C(\N)c2ccccn2)cc(OC)c1OC	none

Assay outcomes (PubChem BioAssay)
